We go through 9 molecules from PubChem BioAssay (NCI).

Compounds without any hit were thinned out: in the full panel of roughly 83,000, 20% have a hit.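 Cells were grown in 96-well plates and exposed to the test compound at a single concentration for 48 hours; results are reported as percent growth, with values below 10 considered active.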 Unmarked numbers belong to inactive results. The source made the active and inactive calls.

Test systems include SR leukemia; RPMI-8226 leukemia; OVCAR-8 ovarian; OVCAR-5 ovarian; OVCAR-4 ovarian; IGROV1 ovarian; OVCAR-3 ovarian; HS 578T breast; NCI/ADR-RES ovarian; T-47D breast; BT-549 breast; MDA-MB-435 melanoma; SW-620 colon; MCF7 breast; HCT-116 colon; HCC-2998 colon; KM12 colon; SK-OV-3 ovarian.
Common to all, as to assay: NCI-60 one-dose screen, 48 h (100 = growth as untreated, 0 = no growth, -100 = all killed)
Common to all, as to conditions: 10 µM unless noted

As for `CCCc1cc(=O)oc2c(C(=O)CC(C)C)c(O)c(CC=C(C)C)c(O)c12`, the growth in the test with SR leukemia is 14.3%; with RPMI-8226 leukemia, -12.6% (active); with OVCAR-8 ovarian it was 22.3%; with OVCAR-5 ovarian, 53.8%; in the test on OVCAR-4 ovarian it was 30.5%; with IGROV1 ovarian, 36.9%. For the same molecule, the growth was 13.6% in the test on OVCAR-3 ovarian; 28.1% in the test with HS 578T breast; 0.191% (active) in the test with NCI/ADR-RES ovarian; 13.5% in the test on T-47D breast; 1.17% (active) in the test on BT-549 breast; 24.3% in the test on MDA-MB-435 melanoma. The growth was 27.4% in the test with SW-620 colon; 7.3% (active) in the test with MCF7 breast; 14.3% with HCT-116 colon; 11% with HCC-2998 colon; 18.9% with KM12 colon.

As to `C(=C(\C1=NCCN1)n1ccc2ccccc21)/c1ccccc1`, the growth with SR leukemia is 95.9%; in the test on RPMI-8226 leukemia it was 100%; in the test on OVCAR-8 ovarian, 97%; in the test on OVCAR-5 ovarian, 92.6%; in the test on OVCAR-4 ovarian, 103%; in the test with IGROV1 ovarian, 93.4%. Moreover, the growth in the test on OVCAR-3 ovarian was 104%; in the test with HS 578T breast, 88.6%; in the test on NCI/ADR-RES ovarian it was 97.6%; in the test with T-47D breast it was 90.3%; with BT-549 breast, 107%; with MDA-MB-435 melanoma it was 97.7%. The growth in the test with SW-620 colon was 89.8%; in the test on MCF7 breast, 84.5%; in the test with HCT-116 colon, 94%; in the test with KM12 colon, 99.4%.

As to `CNCC[C@H](Oc1cccc2ccccc12)c1cccs1`, the growth in the test on SR leukemia was 51.9%; in the test on RPMI-8226 leukemia it was 94.7%; with OVCAR-8 ovarian, 82.1%; with OVCAR-5 ovarian, 117%; with OVCAR-4 ovarian, 71.7%; in the test on IGROV1 ovarian, 84.7%. Further, the growth in the test with OVCAR-3 ovarian is 86.9%; in the test on HS 578T breast, 67.5%; in the test on NCI/ADR-RES ovarian, 83.4%; with T-47D breast, 99.9%; with BT-549 breast, 94.2%; in the test on MDA-MB-435 melanoma it was 88.5%. In addition, the growth is 106% in the test on SW-620 colon; 78.1% in the test with MCF7 breast; 68.8% in the test on HCT-116 colon; 79% in the test with HCC-2998 colon; 109% in the test with KM12 colon.

Take `COc1ccc(C(=O)/C=C/c2ccccc2)cc1S(N)(=O)=O`: the growth in the test with SR leukemia was 13.4%; with RPMI-8226 leukemia it was 64.9%; in the test on OVCAR-8 ovarian, 46.2%; in the test with OVCAR-5 ovarian it was 101%; with OVCAR-4 ovarian, 86.1%; in the test with IGROV1 ovarian, 54.3%. Besides, the growth in the test on OVCAR-3 ovarian was 52.4%; in the test with HS 578T breast, 74.4%; in the test on NCI/ADR-RES ovarian it was 79.3%; in the test on T-47D breast, 77.6%; in the test on BT-549 breast, 75.2%; in the test on MDA-MB-435 melanoma, 96.5%. Also, the growth in the test on SW-620 colon was 25.8%; with MCF7 breast, 25%; in the test on HCT-116 colon it was 13.4%; in the test with HCC-2998 colon, 95.2%; in the test with KM12 colon, 38%.

In the case of `Cc1ccc2cnc(N)c(C#Cc3cc(C(=O)Nc4ccc(CN5CCN(C)CC5)c(C(F)(F)F)c4)cnc3C)c2c1`, the growth is -36.1% (active) in the test on SR leukemia; -40.6% (active) in the test with RPMI-8226 leukemia; 48.4% with OVCAR-8 ovarian; -59.1% (active) in the test on OVCAR-5 ovarian; 37.6% in the test with OVCAR-4 ovarian; 11% in the test on IGROV1 ovarian. Moreover, the growth in the test with OVCAR-3 ovarian is 32.4%; with HS 578T breast it was -12.4% (active); in the test with NCI/ADR-RES ovarian, 22.8%; in the test with T-47D breast, 66.8%; with BT-549 breast it was 16.5%; in the test with MDA-MB-435 melanoma, -69.3% (active). The growth with SW-620 colon was -77.3% (active); in the test with MCF7 breast, -50.8% (active); in the test on HCT-116 colon, -83.9% (active); in the test on HCC-2998 colon, 54%; in the test on KM12 colon it was 0.561% (active).

Regarding `Cc1cccc(NC(=O)Cn2cc(CN3CCN(c4ccnc5cc(Cl)ccc45)CC3)nn2)c1`, the growth in the test on SR leukemia was 78%; in the test on RPMI-8226 leukemia, 63.7%; in the test on OVCAR-8 ovarian it was 92.7%; in the test with OVCAR-5 ovarian it was 96.8%; in the test on OVCAR-4 ovarian, 78.1%; in the test with SK-OV-3 ovarian it was 76.6%. Further, the growth in the test with OVCAR-3 ovarian is 91.1%; in the test on HS 578T breast, 85.1%; in the test on NCI/ADR-RES ovarian, 91.3%; with T-47D breast, 83.8%; with BT-549 breast it was 86.2%; in the test with MDA-MB-435 melanoma, 93.4%. For the same molecule, the growth in the test with SW-620 colon is 90.1%; in the test on MCF7 breast it was 88.2%; in the test on HCT-116 colon it was 95.3%; in the test on HCC-2998 colon, 102%; in the test with KM12 colon, 81.6%.

As for `Cc1c(O)cc(-c2cnc(N/N=C/c3ccccc3)s2)c(O)c1C`, the growth with SR leukemia is 95.3%; with RPMI-8226 leukemia it was 51.5%; in the test on OVCAR-8 ovarian, 84.4%; in the test with OVCAR-5 ovarian, 110%; in the test on OVCAR-4 ovarian it was 63.5%; with IGROV1 ovarian it was 83.8%. For the same molecule, the growth in the test with OVCAR-3 ovarian was 95.5%; with HS 578T breast, 91.2%; with NCI/ADR-RES ovarian, 93.6%; with T-47D breast, 29.7%; in the test on BT-549 breast, 72.8%; with MDA-MB-435 melanoma, 95.5%. Also, the growth with SW-620 colon is 113%; with MCF7 breast, 72.3%; in the test with HCT-116 colon, 96.2%; with HCC-2998 colon it was 131%; with KM12 colon, 90.7%.

On to `O=c1oc2ccccc2cc1-c1nn(-c2ccccc2)cc1-c1nn[nH]n1`, for which the growth in the test with SR leukemia is 92.4%; in the test on RPMI-8226 leukemia, 100%; in the test with OVCAR-8 ovarian, 104%; in the test with OVCAR-5 ovarian, 93.2%; in the test on OVCAR-4 ovarian, 97.9%; with SK-OV-3 ovarian it was 99.8%. Further, the growth in the test on HS 578T breast was 105%; in the test on NCI/ADR-RES ovarian, 102%; in the test with T-47D breast it was 100%; with BT-549 breast, 103%; with MDA-MB-435 melanoma, 99.5%; in the test on SW-620 colon it was 102%. Also, the growth with MCF7 breast is 94.8%; in the test on HCT-116 colon, 96.5%; with HCC-2998 colon, 110%; in the test with KM12 colon, 106%.

With `O=CCCCOCc1ccccc1`, the growth in the test on SR leukemia is 96%; in the test with RPMI-8226 leukemia, 100%; in the test on OVCAR-8 ovarian, 103%; in the test with OVCAR-5 ovarian, 101%; with OVCAR-4 ovarian it was 98.6%; in the test with SK-OV-3 ovarian it was 99.9%. For the same molecule, the growth is 110% in the test with OVCAR-3 ovarian; 92.9% in the test with HS 578T breast; 102% in the test with T-47D breast; 103% in the test on BT-549 breast; 107% in the test on MDA-MB-435 melanoma; 100% with SW-620 colon. Besides, the growth was 91.7% in the test with MCF7 breast, 105% in the test with HCT-116 colon, 94.2% in the test with HCC-2998 colon and 102% in the test on KM12 colon.
